Bioassay records: PubChem, several laboratories
In the library only some 27% were active in any assay of this set; here they are far more common.
CYP2C19 act – activators of human cytochrome P450 2C19; 96,000 tested, under 10 active; recombinant CYP2C19, luciferin-H EGE luminescence; active compounds read high; 0 = fully inhibited enzyme, 1 = untreated enzyme; activation factor at 5 µM;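 active = activation factor of at least 2 at 5 µM in the primary screen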
CYP2C9 inhib – inhibitors of human CYP2C9. P11712. CYP2C9 Supersomes, luciferin-H conversion, luminescence. inhibition, % at 5 µM. hit rate 20% among 96,000;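 active = blocking of liver enzyme CYP2C9 beyond about 50% at 5 µM, limit read from the data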
CYP2C9 act – CYP2C9 (human) activation; P11712; recombinant CYP2C9, luciferin-H conversion, luminescence; active compounds read high; factor 1 = untreated enzyme, 0 = blocked; activation factor at 5 µM; hit rate 1.4% among 96,000; AID 1024;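 active = activation factor of 2 or more for CYP2C9 at a 5 µM dose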
Cav32 inh – blocks human Cav3.2 T-type calcium channel; O95180; Cav3.2-expressing cells, Fluo-4 calcium fluorescence FDSS; active compounds read low; B-score at 10 µM; hit rate 4% among 100,000; AID 449739;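 active = single-dose well whose peak fluorescence ratio is a statistical outlier from its plate by either plate-standardised score or position-corrected B-score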
Target sequence (O95180 whole entry, looked up): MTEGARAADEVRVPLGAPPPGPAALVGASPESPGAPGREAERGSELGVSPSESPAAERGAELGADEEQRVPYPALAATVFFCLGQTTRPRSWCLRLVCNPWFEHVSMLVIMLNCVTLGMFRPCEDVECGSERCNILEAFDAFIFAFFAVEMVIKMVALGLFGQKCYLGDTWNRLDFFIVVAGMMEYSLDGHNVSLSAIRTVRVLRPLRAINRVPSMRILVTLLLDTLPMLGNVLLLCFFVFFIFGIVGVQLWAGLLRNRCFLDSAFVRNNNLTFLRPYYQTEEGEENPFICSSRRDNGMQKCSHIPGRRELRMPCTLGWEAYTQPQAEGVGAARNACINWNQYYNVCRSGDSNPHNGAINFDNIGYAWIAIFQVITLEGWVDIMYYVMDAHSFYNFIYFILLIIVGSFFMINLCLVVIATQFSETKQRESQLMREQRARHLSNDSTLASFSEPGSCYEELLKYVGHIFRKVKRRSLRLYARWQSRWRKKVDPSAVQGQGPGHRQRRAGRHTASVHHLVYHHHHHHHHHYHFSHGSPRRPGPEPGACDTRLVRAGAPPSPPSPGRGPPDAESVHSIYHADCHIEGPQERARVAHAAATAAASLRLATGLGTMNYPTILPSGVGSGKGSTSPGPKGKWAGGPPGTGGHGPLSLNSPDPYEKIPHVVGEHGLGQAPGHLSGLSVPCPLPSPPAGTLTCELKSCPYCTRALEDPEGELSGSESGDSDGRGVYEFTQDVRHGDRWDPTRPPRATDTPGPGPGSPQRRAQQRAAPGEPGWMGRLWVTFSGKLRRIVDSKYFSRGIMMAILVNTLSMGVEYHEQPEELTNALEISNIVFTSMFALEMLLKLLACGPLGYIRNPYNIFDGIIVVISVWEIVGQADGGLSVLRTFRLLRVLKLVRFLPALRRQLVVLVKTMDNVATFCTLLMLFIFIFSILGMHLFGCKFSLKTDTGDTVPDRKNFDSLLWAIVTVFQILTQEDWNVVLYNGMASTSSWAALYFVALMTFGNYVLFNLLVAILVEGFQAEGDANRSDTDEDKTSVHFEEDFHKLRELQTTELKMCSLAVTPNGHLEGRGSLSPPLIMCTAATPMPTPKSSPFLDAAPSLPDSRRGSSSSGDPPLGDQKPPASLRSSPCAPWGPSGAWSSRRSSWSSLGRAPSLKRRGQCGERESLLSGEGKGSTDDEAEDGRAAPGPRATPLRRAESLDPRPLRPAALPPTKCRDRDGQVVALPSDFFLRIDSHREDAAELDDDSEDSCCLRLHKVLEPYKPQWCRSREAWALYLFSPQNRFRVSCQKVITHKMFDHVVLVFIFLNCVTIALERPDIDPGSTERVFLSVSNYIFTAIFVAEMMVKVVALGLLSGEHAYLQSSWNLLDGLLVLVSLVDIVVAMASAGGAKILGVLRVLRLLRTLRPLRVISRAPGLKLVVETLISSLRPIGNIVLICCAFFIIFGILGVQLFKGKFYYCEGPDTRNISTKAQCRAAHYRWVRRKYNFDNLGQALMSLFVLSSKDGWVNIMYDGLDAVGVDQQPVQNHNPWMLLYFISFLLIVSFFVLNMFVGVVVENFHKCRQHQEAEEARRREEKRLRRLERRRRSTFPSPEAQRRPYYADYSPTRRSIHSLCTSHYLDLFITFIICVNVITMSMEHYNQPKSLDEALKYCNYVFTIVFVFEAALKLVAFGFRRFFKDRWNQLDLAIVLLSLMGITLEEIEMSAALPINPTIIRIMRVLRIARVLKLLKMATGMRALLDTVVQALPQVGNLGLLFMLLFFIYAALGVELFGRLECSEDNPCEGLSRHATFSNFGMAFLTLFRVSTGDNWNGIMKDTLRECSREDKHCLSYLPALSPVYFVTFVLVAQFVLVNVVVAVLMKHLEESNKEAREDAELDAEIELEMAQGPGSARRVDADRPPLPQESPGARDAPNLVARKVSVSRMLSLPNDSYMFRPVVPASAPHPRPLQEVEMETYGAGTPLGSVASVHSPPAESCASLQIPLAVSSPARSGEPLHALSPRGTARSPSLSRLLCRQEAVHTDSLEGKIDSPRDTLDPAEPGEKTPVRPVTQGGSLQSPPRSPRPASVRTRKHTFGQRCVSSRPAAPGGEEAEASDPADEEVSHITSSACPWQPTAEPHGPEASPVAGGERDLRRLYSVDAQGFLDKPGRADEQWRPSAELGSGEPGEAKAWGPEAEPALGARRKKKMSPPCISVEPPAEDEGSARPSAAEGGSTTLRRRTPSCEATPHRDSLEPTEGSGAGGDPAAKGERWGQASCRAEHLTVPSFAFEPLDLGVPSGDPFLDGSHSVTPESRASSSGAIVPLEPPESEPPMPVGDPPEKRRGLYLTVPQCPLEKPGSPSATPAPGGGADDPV
CYP2C19 inhib – inhibitors of human CYP2C19 | AID 778 | hit rate 21% among 96,000 | CYP2C19 Supersomes, luciferin-H EGE luminescence, 30 min | inhibition, % at 5 µM;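 active = CYP2C19 inhibition above a set limit at 5 µM in the primary screen, cut at about 50% in these data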
Hits are given with their value; - = inactive; . = no result given.

SMILES	CYP2C19 act	CYP2C9 inhib	CYP2C9 act	Cav32 inh	CYP2C19 inhib
Cc1ccc(C(=O)Nc2cc(Cl)ccc2N2CCCCC2)s1	-	-	-	-	-
CC(C)OC(=O)c1cn(-c2ccccc2)nc1-c1ccc2c(c1)OCCO2	-	-	-	-	-
O=C(CSc1nnc(-c2ccc(S(=O)(=O)N3CCCC3)cc2)n1CC1CCCO1)NC1CC1 (stereo not given)	-	-	-	-	-
O=C(CSC(=S)N1CCOCC1)Nc1nc(-c2ccccc2)c(-c2ccccc2)o1	-	-	-	-	-
COc1ccc2c(c1OC)C(=O)N1c3ccccc3COC21 (stereo not given)	-	-	-	-	-
Cc1ccc(-c2ccc(/C=N\NC(=O)C3C(=O)NCC3c3ccccc3)o2)cc1Cl (stereo not given)	-	50	-	-	-
Cc1ccc(CNC(=O)COC(=O)c2c(C)noc2C)cc1	-	-	-	-	86
CCc1ccc2[nH]c(=O)c(CN(Cc3ccc(F)cc3)C(c3nnnn3CCN3CCOCC3)C(C)C)cc2c1 (stereo not given)	-	-	-	.	-
O=C(Nc1cc(Cl)cc(Cl)c1)c1ccc(Cn2c(=O)[nH]c3ccsc3c2=O)cc1	.	.	.	-	.
O=c1c2ccccc2nc(SCc2ccccc2)n1Cc1ccco1	-	-	-	-5.8	-
COc1ccccc1N1CCN(C(=O)CSc2ccc3c(C)cc(C)nc3n2)CC1	.	.	.	-	.
CC(C)c1nnc(SCC(=O)Nc2ccc3c(c2)OCO3)n1C	.	.	.	-	.
O=c1c2ccccc2sn1-c1cc(S(=O)(=O)N2CCOCC2)ccc1N1CCOCC1	-	54	-	-	66
COc1ccc(OC)c(-n2c(-c3cc(-c4ccc(F)cc4)n[nH]3)n[nH]c2=S)c1	-	-	-	-	-
COC(=O)Cc1c(C)c2ccc(OC(=O)c3ccco3)cc2oc1=O	-	-	-	-	-
COc1ccc(NC(=O)CSc2nccn2-c2ccccc2)c(OC)c1	-	-	-	-	95.1
Cc1ccc(N(CC(=O)NCc2ccco2)C(=O)CCC(=O)Nc2ccccn2)cc1C	-	-	-	-	96
Cc1nn(-c2cc(C)c3ccccc3n2)c2c1CCC2	-	-	-	-	-
O=C(CSc1nnc(-c2ccncc2)n1Cc1ccccc1)Nc1nccs1	-	54	-	-	75
O=C(CSc1nnc2c(Cl)cc(Cl)cn12)N1CCN(S(=O)(=O)c2ccccc2)CC1	-	-	-	-	-
CCc1[nH]nc2c1C(c1ccsc1)C(C#N)=C(N)O2 (stereo not given)	.	.	.	-	.
O=C(Cn1cnc2ccccc2c1=O)Nc1nnc(SCc2ccccc2)s1	-	-	-	-	-
Cc1nn(C)c(C)c1S(=O)(=O)Nc1ccc2c(c1)OCO2	-	-	-	-	81
CCOC(=O)N1CCN(C(=O)c2ccc(CS(=O)(=O)c3ccc(OC)cc3)o2)CC1	-	71	-	-	-
COc1cccc(/C=c2/s/c(=C(\C#N)C(=O)N3CCOCC3)n(-c3ccccc3)c2=O)c1	-	-	-	-	-
SMILES	CYP2C19 act	CYP2C9 inhib	CYP2C9 act	Cav32 inh	CYP2C19 inhib
CC(C)CC(=O)NN(C)c1nc(-c2ccccc2)nnc1C(F)(F)F	-	-	-	-	78
Cc1ccc(-c2nc3ccccc3n2C)o1	-	-	-	-	66.6
CCC(=O)Nc1cc(-c2nn(C)c(=O)c3ccccc23)ccc1N1CCCCC1	-	81	-	-	-
CS(=O)(=O)N(CC(=O)NCCc1ccccc1)C1CCCCC1	-	-	-	-	-
COC(=O)C1=C(C)N(C)C(=O)NC1c1ccc(C)cc1 (stereo not given)	-	-	-	-	54
CC(=O)c1c(C)[nH]c(C(=O)CSc2nc3ccc(C)cc3[nH]2)c1C	-	94	-	-	90
CC(Sc1nc(NCc2ccccc2)nc(N(C)C)n1)C(=O)Nc1ccccc1 (stereo not given)	-	81	-	-3.4	58
Cc1ccc(-n2c(-c3cc(C)n(C)n3)n[nH]c2=S)cc1	-	-	-	-	-
O=C(O)c1ccc(-n2nnnc2SCc2ccccc2F)cc1	-	-	-	-4.1	-
CC(C)(C)c1ccc(-c2nnc3sc(-c4ccccn4)nn23)cc1	-	-	-	-	-
O=C1c2ccccc2C(Nc2ccc(S(=O)(=O)N3CCCCCC3)cc2)N1c1ccccn1 (stereo not given)	-	-	-	-	-
C=CCOc1nc2c(c(=O)n(Cc3ccc(Cl)cc3)c(=O)n2C)n1C	-	-	-	-	-
CSc1ccccc1NS(=O)(=O)c1ccc2c(c1)OCCO2	-	-	2.7	-	79
CCOC(=O)C1CCCN(c2c(N3CCc4ccccc4C3)c(=O)c2=O)C1 (stereo not given)	-	-	-	.	-
Cc1nn(Cc2ccc(Cl)c(Cl)c2)c(C)c1NC(=O)c1cc(-c2ccco2)on1	.	.	.	-5.7	.
CCC(=O)N1CCc2cc(S(=O)(=O)N3CCN(c4ccccn4)CC3)ccc21	-	-	-	-	-
O=S(Cc1ccc(Cl)cc1)CC(O)(c1ccccc1)c1ccccc1 (stereo not given)	-	-	-	-	80
CC(C)c1ccc(-c2noc(C3CCCN(C(=O)c4ccc(F)cc4F)C3)n2)cc1 (stereo not given)	-	90.1	-	-	81.8
